The campaign covered roughly 340,000 compounds. About 2,100 (0.62%) were called active.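 Rule for the calls: active = first-screen hits whose inhibition reached a set limit at any dose in the follow-up dose series; inconclusive = inhibition above the set first-screen limit but never retested; inactive = the rest.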 Only a sample is shown. Potency and affinity values are given separately.

Consider 63 molecules from PubChem BioAssay AID624330 (Southern Research Specialized Biocontainment Screening …, 2012).

In the assay the target is Rac GTPase-activating protein 1 (Homo sapiens) (UniProt Q9H0H5). Nature of the assay: blockers of MgcRacGAP-driven Rac1 GTP hydrolysis – biochemical, ADP Hunter fluorescence, primary and confirmatory, confirmation (AID 624330).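 Note: fluorescence reports GDP produced by GAP-driven GTP hydrolysis.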 The settings on record: MgcRacGAP-stimulated Rac1 GTP hydrolysis, at 30 µM, active compounds read high, GST-tagged Rac1 F28L mutant substrate.
Chain of Rac GTPase-activating protein 1 (Homo sapiens) (Q9H0H5 whole entry, looked up): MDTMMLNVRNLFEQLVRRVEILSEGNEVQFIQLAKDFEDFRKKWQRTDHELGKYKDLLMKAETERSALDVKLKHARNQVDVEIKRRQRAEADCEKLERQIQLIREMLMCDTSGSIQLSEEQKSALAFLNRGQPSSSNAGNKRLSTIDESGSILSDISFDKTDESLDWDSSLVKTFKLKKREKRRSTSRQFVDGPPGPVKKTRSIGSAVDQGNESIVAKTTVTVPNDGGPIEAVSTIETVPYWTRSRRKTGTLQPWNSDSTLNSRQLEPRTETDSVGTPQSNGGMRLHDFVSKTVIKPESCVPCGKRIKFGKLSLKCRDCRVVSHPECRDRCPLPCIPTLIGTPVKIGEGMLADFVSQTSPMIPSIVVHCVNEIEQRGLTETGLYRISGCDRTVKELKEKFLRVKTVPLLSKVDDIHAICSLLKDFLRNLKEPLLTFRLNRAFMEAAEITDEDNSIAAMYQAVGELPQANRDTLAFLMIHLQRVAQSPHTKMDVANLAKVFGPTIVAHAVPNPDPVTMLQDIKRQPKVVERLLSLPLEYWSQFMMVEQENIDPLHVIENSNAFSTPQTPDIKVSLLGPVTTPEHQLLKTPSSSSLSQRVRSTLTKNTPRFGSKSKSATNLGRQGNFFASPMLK
Usually inhibition stands for the drop in the measured response relative to a control, in per cent. Turning to `O=[N+]([O-])c1ccc(-n2nnnc2CN2CCOCC2)cc1`, the inhibition is 8.87% (inactive). The result for `C/C(=N\O)c1ccc2c3ccccc3n(C)c2c1` reads 11% (inactive); that for `COc1ccc2c(c1)c1ccccc1n2C`, -2.65% (inactive). Turning to `Cc1cc(N2CCOCC2)nc(SCc2c(Cl)cccc2Cl)n1`, the inhibition was 8.06% (inactive). Take `Clc1ccc(CN2CCC(Cc3ccccc3)CC2)cc1`: the inhibition is 14.2% (inactive).

On to `O=C(O)C1CCN(Cc2ccccn2)CC1`, for which the inhibition was 4.54% (inactive). Under `O=c1ccn([C@H]2C[C@H](O)[C@@H](CO)O2)c(=O)[nH]1` stands 1.01% (inactive); under `CN(CC(=O)NCC(=O)Nc1ccc(F)cc1)C1CCS(=O)(=O)C1` (stereo not drawn), 3.81% (inactive). The result for `COc1ccc2c(c1)C(c1ccccc1)=NNC(c1ccco1)=N2` reads 2.48% (inactive). Under `COc1ccc(C2NC(=O)C(C#N)=C(S)N2c2ccccc2)cc1OC` (stereo not drawn) stands 42.4% (inactive); under `Cc1ccc(N2C(S)=C(C#N)C(=O)NC2c2ccco2)cc1` (stereo not drawn), 49.9% (inactive); under `N#CC1=C(S)N(c2ccccc2)C(c2ccc(-c3ccc(Cl)c(Cl)c3)o2)NC1=O` (stereo not drawn), 24.7% (inactive). For the molecule `N#CC1=C(S)N(c2ccccc2)C(c2ccco2)NC1=O` (stereo not drawn), the inhibition was 1.78% (inactive). As to `N#CC1=C(S)N(c2ccccc2)C(c2ccc(-c3cc(Cl)ccc3Cl)o2)NC1=O` (stereo not drawn), the inhibition is 19.7% (inactive).

On to `COc1ccc(N2C(S)=C(C#N)C(=O)NC2c2ccco2)cc1` (stereo not drawn), for which the inhibition was 38.5% (inactive). The result for `O=C(COC(=O)c1cc(F)c(F)cc1Cl)NC1CCCCCC1` reads -27.4% (inactive); that for `CCN(CC)S(=O)(=O)c1ccc(N2CCN(c3ccccc3O)CC2)nc1`, 5.53% (inactive); that for `Clc1ccc(NCc2nnc3n2CCCCC3)cc1`, 10.6% (inactive). With `CC(=O)N1CCOc2ccc(S(=O)(=O)Nc3ncccc3C)cc21`, the inhibition was 4.93% (inactive). Under `Cc1ccc(NC(=O)Cc2nc(COC(=O)c3c(F)cccc3Cl)cs2)cc1` stands 2.55% (inactive). With `O=C1c2ccccc2/C(=C\c2ccc(Br)s2)N1c1ccccc1`, the inhibition is 1.75% (inactive). Consider `COc1ccc(N2CCN(C(=O)c3cc(=O)[nH]c4ccccc34)CC2)cc1`, for which the inhibition was 18.3% (inactive). The result for `COc1ccc(C(OCC(O)CN2CCC(O)CC2)c2ccc(OC)cc2)cc1` (stereo not drawn) reads 6.25% (inactive); that for `COc1ccc(N2CCN(CC(O)COC(c3ccccc3)c3ccccc3)CC2)cc1` (stereo not drawn), 8.7% (inactive); that for `OC(COC(c1ccc(F)cc1)c1ccc(F)cc1)CN1CCc2ccccc2C1` (stereo not drawn), 20.1% (inactive). On to `OC(COC(c1ccc(F)cc1)c1ccc(F)cc1)CN1CCCC1` (stereo not drawn), for which the inhibition was 31.4% (inactive). Under `CCOC(=O)Cc1csc(NC(=O)c2ccc(C)o2)n1` stands 3.9% (inactive); under `Cc1nc(SCc2ccc([N+](=O)[O-])cc2)nc2ccccc12`, 8.16% (inactive). Under `O=C(COc1ccccc1)NN1C(=O)CSC1=S` stands 6.09% (inactive); under `O=C1CSC(=S)N1c1ccccc1`, -7.87% (inactive); under `O=C(Cn1cc([N+](=O)[O-])cn1)NCc1cc2ccccc2[nH]1`, 8.44% (inactive). Under `CCOc1cc(N2CCOCC2)c(OCC)cc1NC(=O)Cc1ccccc1` stands 10.9% (inactive). In the case of `CCOc1cc(N2CCOCC2)c(OCC)cc1NC(=O)c1ccccc1`, the inhibition is 27.1% (inactive). Under `CCOc1cc(N2CCOCC2)c(OCC)cc1NC(=O)c1cc(C)cc(C)c1` stands 10.8% (inactive).

`CCOc1cc(N2CCOCC2)c(OCC)cc1NC(=O)c1ccc(C)cc1`: the inhibition was 19.8% (inactive). In the case of `CC(C)CN1CC(Br)C(=O)NC1=O` (stereo not drawn), the inhibition is 4.9% (inactive). The result for `COc1ccc(CCNC(=S)Nc2ccccc2)cc1` reads 12.5% (inactive). Under `COc1ccc(C)cc1NC(=O)C(=O)N/N=C(\C)CC(=O)Nc1cccnc1` stands -2.35% (inactive); under `N#CCC(=N)N1CCN(c2ccc(F)cc2)CC1`, 1.28% (inactive); under `CN(C(=O)OC(C)(C)C)[C@H](Cc1ccccc1)C(=O)N[C@H]1CCCCNC1=O`, 4.78% (inactive). Consider `CCS(=O)(=O)c1ccc(O)c(NC(=O)/C=C/c2ccccc2)c1`, for which the inhibition was 5.42% (inactive). Under `Cc1cc(NC(=O)/C=C/c2ccccc2)c(C(C)C)cc1O` stands 12.2% (inactive); under `CCC1(c2ccccc2)NC(=O)N(CC(=O)N(CC(=O)Nc2ccccc2C(F)(F)F)Cc2ccco2)C1=O` (stereo not drawn), 1.52% (inactive). The result for `COc1ccc(C)cc1NC(=O)c1cc(S(=O)(=O)N2CCOCC2)cn1C` reads 10.3% (inactive); that for `CCOC(=O)C1CCN(C(=O)COC(=O)c2oc3ccccc3c2C)CC1`, 7.79% (inactive).

Take `COc1ccc(/C=N/NC(=O)c2ccc(=O)[nH]n2)cc1OC`: the inhibition was 8.66% (inactive). Under `COc1ccc(/C=N/NC(=O)c2cccc(C(=O)N/N=C/c3ccc(OC)c(OC)c3)n2)cc1OC` stands 5.53% (inactive); under `CCOC(=O)N/N=C/c1ccc(OC)c(O)c1`, 18.6% (inactive); under `COc1cc(/C=N/NC(=O)c2cccc(C(=O)N/N=C/c3ccc(O)c(OC)c3)n2)ccc1O`, 9.56% (inactive). The result for `CC(C)NC(=O)c1cc2n(n1)C(C(F)(F)F)CC(c1ccco1)N2` (stereo not drawn) reads 5.2% (inactive). The result for `C=CCn1c(SCC(=O)NCCOC)nnc1-c1cc2c(s1)CCC(CC)C2` (stereo not drawn) reads 7.45% (inactive); that for `O=C1c2cc([N+](=O)[O-])ccc2-c2ncccc21`, -4.67% (inactive); that for `Cn1c(=O)[nH]c(=O)c2c1nc(Sc1ccccc1)n2CCc1ccccc1`, 0.88% (inactive).

As to `CCC(C)(O)c1[nH]c2ccc(C(F)(F)F)cc2c1C` (stereo not drawn), the inhibition is 5.14% (inactive). `CNc1cccc2c1C(=O)c1ccccc1C2=O`: the inhibition was 6.76% (inactive). The result for `CN1C(=O)c2cccc(NCCCN3C(=O)c4ccccc4C3=O)c2C1=O` reads 10.7% (inactive).

As to `OCCNCCO`, the inhibition was -1.48% (inactive). Under `CN1C(=O)c2cccc(NCCCCCCN3C(=O)c4ccccc4C3=O)c2C1=O` stands 5.81% (inactive). The result for `O=C1c2ccccc2C(=O)c2c(NCc3cccnc3)cccc21` reads 1.26% (inactive); that for `O=C1c2ccccc2C(=O)c2c(Nc3ccc(CCO)cc3)ccc(O)c21`, 15.2% (inactive); that for `CC(C)Oc1ccc(C(=O)NC2=NCCS2)cc1`, 6.37% (inactive).

For the molecule `Cc1cccc(NC(=O)CSc2nnnn2-c2cccnc2)c1`, the inhibition was 4.2% (inactive).

In the case of `Cc1cc(C)c(NC(=O)CN(C)C(=O)CCN2C(=O)C3CCCCC3C2=O)c(C)c1` (stereo not drawn), the inhibition is 11.4% (inactive).
